Screening data as filed in PubChem.
Pol beta inh = DNA polymerase beta (human) inhibition | P06746 | Pol beta primer extension/strand displacement, fluorescence kinetic | Potency, µM (doses to about 114 µM), without a hit: at the highest dose activity change, negative = inhibition, actives largely listed as inhibitors | 340,000 compounds, 1.3% hits; note: potency is the fitted concentration of half-maximal effect; % is set by controls: 0 for no effect and ±100 for the full control effect
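Homogeneous kinetic assay of primer extension and strand displacement by 10 nM Pol beta, preincubated 15 min at room temperature with compound before 50 nM substrate (final) was added. Read at 0 and 10 min; four-parameter Hill fit.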
Pol iota inh = inhibitors of human DNA polymerase iota | Q9UNA4 | Pol iota fluorescent replication assay, 10 min | AID 588590 | Potency, µM (doses to about 115 µM), inactives show at the highest dose activity, negative = inhibition, most hits filed as inhibitors | 390,000 compounds, 1% hits; note: potency is the fitted concentration of half-maximal effect
Target sequence (Q9UNA4 whole entry, looked up): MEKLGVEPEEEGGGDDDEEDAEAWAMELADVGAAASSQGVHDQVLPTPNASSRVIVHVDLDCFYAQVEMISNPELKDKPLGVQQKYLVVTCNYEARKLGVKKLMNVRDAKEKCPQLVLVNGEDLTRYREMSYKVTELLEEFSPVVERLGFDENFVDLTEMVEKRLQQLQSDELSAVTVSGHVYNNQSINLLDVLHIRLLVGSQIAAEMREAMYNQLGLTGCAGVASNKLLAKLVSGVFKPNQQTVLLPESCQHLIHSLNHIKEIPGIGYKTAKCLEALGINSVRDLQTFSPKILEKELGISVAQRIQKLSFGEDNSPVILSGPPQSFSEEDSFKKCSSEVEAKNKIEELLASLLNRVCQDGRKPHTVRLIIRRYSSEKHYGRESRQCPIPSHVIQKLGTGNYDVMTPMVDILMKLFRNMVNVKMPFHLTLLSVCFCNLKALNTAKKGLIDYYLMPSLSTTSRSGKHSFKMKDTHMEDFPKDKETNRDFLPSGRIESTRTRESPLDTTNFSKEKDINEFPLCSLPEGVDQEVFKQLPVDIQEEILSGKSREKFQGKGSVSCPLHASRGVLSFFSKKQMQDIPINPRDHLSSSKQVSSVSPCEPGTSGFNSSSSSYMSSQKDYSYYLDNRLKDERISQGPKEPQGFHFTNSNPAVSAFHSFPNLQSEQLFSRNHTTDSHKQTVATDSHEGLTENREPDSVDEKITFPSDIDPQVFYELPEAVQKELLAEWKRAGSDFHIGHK
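Pol iota at 10 nM preincubated 15 min with compounds at room temperature; reaction started with fluorescent substrate, 50 nM final. Fluorescence read kinetically at 0 and 10 min; buffer-only wells as negative control.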
PI5P4Ka inh = blocks human PI5P4K alpha kinase activity. PI5P4Kalpha enzyme, ADP-Glo luminescence, 60 min; stronger effect = lower value. max response, %. 330,000 compounds, 1.2% hits. AID 652105; active = max response of -50% or lower; inconclusive = between -30% and -50%; inactive = -30% or higher; note: value at the top dose of about 77 µM; % is set by controls: 0 for no effect and ±100 for the full control effect
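PI5P4Kalpha ADP-Glo assay; 5 microM ATP final; 60 min RT reaction; HEPES pH 7.4/EGTA/CHAPS, 5% DMSO; controls lacking substrate or enzyme; luminescent end-point.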
Pol kappa inh = blocks human DNA polymerase kappa activity; Q9UBT6; purified Pol kappa, fluorescent DNA synthesis assay, 10 min; Potency, µM (top dose mostly 107 µM), for the others: at the top dose activity, negative = inhibition, most hits filed as inhibitors; 400,000 compounds, 0.53% hits; AID 588579; note: potency is the fitted concentration of half-maximal effect; % is set by controls: 0 for no effect and ±100 for the full control effect
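10 nM Pol kappa preincubated 15 min at room temperature with compounds, then reaction started with substrate at 50 nM final. Fluorescence read kinetically at 0 and 10 min; buffer-only wells served as negative control.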
FEN1 inhibitor = inhibitors of human flap endonuclease 1; P39748; Recombinant FEN1 flap cleavage, fluorescence, 15 min; Potency, µM (highest dose often 114 µM), for the others: top-dose activity change, negative = inhibition, most hits filed as inhibitors; 390,000 compounds, 0.35% hits; AID 588795; note: potency is the fitted concentration of half-maximal effect; % is set by controls: 0 for no effect and ±100 for the full control effect; nearly all actives have a fitted effect of over 65% in size
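Recombinant FEN1 (10 nM) was preincubated with pin-transferred compounds for 15 min at room temperature, then flap DNA substrate (50 nM final) was added. Plates were read at 0 and 15 min, and normalized concentration–response data were fitted to a four-parameter Hill equation.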
Pol eta inh = DNA polymerase eta (human) inhibition | Q9Y253 | recombinant Pol eta, fluorescent DNA replication assay | Potency, µM (series often up to 114 µM), for the others: at the top dose activity change, negative = inhibition, actives largely listed as inhibitors | 390,000 compounds, 1.2% hits | AID 588591; note: potency is the fitted concentration of half-maximal effect; % is set by controls: 0 for no effect and ±100 for the full control effect
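Pol eta at 10 nM preincubated with compounds 15 min at room temperature; reaction started with fluorescent substrate (50 nM final) and read kinetically at 0 and 10 min.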
An asterisk follows results filed as active; ! = not confirmed by another sample; [ ] = dose if it differs, or a comment. Shown are actives, neighbours in structure and some others; about 2.8% of the full set was active somewhere. Unless noted, calls come from the whole dose curve; as a rule, active = well fitted curve in the direction sought with a large enough effect; inconclusive = small, poorly fitted or top-dose-only effect, or another doubt; inactive = no such curve, though single readings can be large; an effect the other way counts as inactive or inconclusive.

What do the screens show for `O=C(C[n+]1ccc(C(=O)N/N=C/c2ccc(Br)cc2)cc1)c1ccccc1`?
Pol beta inh: -1%; Pol iota inh: 16%; PI5P4Ka inh: -7; Pol kappa inh: 1%; FEN1 inhibitor: -1%; Pol eta inh: inconclusive

How did Cc1cccc(-c2nc(SCC(=O)Nc3cccc(C(F)(F)F)c3)n3[nH]c(=O)cc3n2)c1 do in these assays?
Pol beta inh: 40µM*; Pol iota inh: inconclusive; Pol kappa inh: -26%; FEN1 inhibitor: -21%; Pol eta inh: -19%

What do the screens show for `CN(C)c1ccc(/C=C(/NC(=O)c2ccccc2)C(=O)N2CCCC2)cc1`?
Pol beta inh: 4%; Pol iota inh: 133%; PI5P4Ka inh: -9; Pol kappa inh: -2%; FEN1 inhibitor: 4%; Pol eta inh: -17%

How did O=C(CSc1nc(=O)n(Cc2ccco2)c2c1CCC2)Nc1cccc(F)c1 do in these assays?
Pol beta inh: 11%; Pol iota inh: 3%; Pol kappa inh: -10%[60.1 µM]; FEN1 inhibitor: -13%; Pol eta inh: -12%

How did Cc1cccc2cc(C#N)c(SCCN3CCCCC3)nc12 do in these assays?
Pol iota inh: inconclusive; PI5P4Ka inh: -17; Pol kappa inh: -29%; FEN1 inhibitor: 50µM*; Pol eta inh: inconclusive

Results for COc1cccc(N2CCN(C(=O)c3ccc4ccccc4c3)CC2)c1 ?
Pol iota inh: 15%; PI5P4Ka inh: 4; Pol kappa inh: -15%; FEN1 inhibitor: -9%; Pol eta inh: -5%

Results for COc1ccc(N2CC(C(=O)N/N=C/c3cc([N+](=O)[O-])ccc3O)CC2=O)cc1 (centres undefined) ?
Pol beta inh: -13%; Pol iota inh: 20%; PI5P4Ka inh: -23; Pol kappa inh: 2%; FEN1 inhibitor: -7%; Pol eta inh: -17%

How did COc1ccc(C(=O)COC(=O)c2cc([N+](=O)[O-])ccc2N2CCOCC2)c(OC)c1 do in these assays?
Pol iota inh: 79µM*; PI5P4Ka inh: -23; Pol kappa inh: -17%; FEN1 inhibitor: -3%; Pol eta inh: inconclusive

What do the screens show for `CN(CC(=O)NCCc1ccc(Cl)cc1)S(=O)(=O)c1ccc2c(c1)c(=O)n(C)c(=O)n2C`?
Pol beta inh: 14%; Pol iota inh: 16%; PI5P4Ka inh: 4; Pol kappa inh: 11%; FEN1 inhibitor: -1%; Pol eta inh: inconclusive

Results for O=C1C(=Cc2ccco2)CCCC1=Cc1ccco1 ?
Pol iota inh: 20µM*; PI5P4Ka inh: -28; Pol kappa inh: 50µM*; FEN1 inhibitor: inconclusive; Pol eta inh: 22µM*

How did O=C(N=Nc1c(O)[nH]c2ccccc12)c1ccccc1NS(=O)(=O)c1cccs1 do in these assays?
Pol beta inh: 26%; Pol iota inh: -22%; PI5P4Ka inh: -21; Pol kappa inh: -29%; FEN1 inhibitor: -2%; Pol eta inh: -15%

How did O=C(O)CSc1ncccc1C(=O)O do in these assays?
Pol beta inh: 11%; Pol iota inh: 22%; PI5P4Ka inh: 3; Pol kappa inh: -5%; FEN1 inhibitor: -7%; Pol eta inh: 3%

Results for Cc1cc(=O)oc2cc(Oc3ccc([N+](=O)[O-])cc3[N+](=O)[O-])ccc12 ?
Pol beta inh: -4%; Pol iota inh: 79µM*; PI5P4Ka inh: 3; Pol kappa inh: -8%; FEN1 inhibitor: -7%; Pol eta inh: inconclusive

How did O=C(O)c1ccc(-n2ncc3c2/C(=C\c2cccc([N+](=O)[O-])c2)CC3)cc1 do in these assays?
Pol iota inh: inconclusive; PI5P4Ka inh: -15; Pol kappa inh: -11%; FEN1 inhibitor: 7%; Pol eta inh: inconclusive

What do the screens show for `N#Cc1cccc(NC(=O)C2CCN(c3nc(-c4ccc(Cl)cc4)no3)CC2)c1`?
Pol beta inh: 8%; Pol iota inh: -7%; Pol kappa inh: 1%[60.1 µM]; FEN1 inhibitor: -1%; Pol eta inh: -11%

How did COc1cccc(NC(=O)c2cc(-c3ccc(C)o3)nc3ccccc23)c1 do in these assays?
Pol beta inh: inconclusive; Pol iota inh: inconclusive; PI5P4Ka inh: inconclusive; Pol kappa inh: inconclusive; FEN1 inhibitor: -18%; Pol eta inh: 79µM*

How did Cc1ccc(C(=O)c2oc3ccccc3c2NC(=O)c2cc(-c3ccc(Cl)cc3)on2)cc1 do in these assays?
Pol beta inh: -29%; Pol iota inh: -8%; Pol kappa inh: -5%; FEN1 inhibitor: 4%; Pol eta inh: -1%

Results for Cc1cccc(N2CCN(CC(=O)NCc3ccccc3)CC2)c1C ?
Pol beta inh: 24%; Pol iota inh: -18%; PI5P4Ka inh: -5; Pol kappa inh: -7%; FEN1 inhibitor: -17%; Pol eta inh: -14%

What do the screens show for `C=CCc1ccccc1OCC(O)CN1CCN(c2ccccc2)CC1` (centres undefined)?
Pol beta inh: -5%; Pol iota inh: 79µM*; Pol kappa inh: inconclusive; FEN1 inhibitor: inconclusive; Pol eta inh: -18%

How did Cc1ccc(OCC(=O)NCC2(N3CCOCC3)CCCCC2)cc1C do in these assays?
Pol beta inh: 3%; Pol iota inh: 89µM*; Pol kappa inh: inconclusive; FEN1 inhibitor: 4%; Pol eta inh: -14%

What do the screens show for `COc1ccc2c(c1)CCc1sc(NC(=O)c3cccc(Br)c3)nc1-2`?
Pol beta inh: 3%; Pol iota inh: 4%; Pol kappa inh: -13%[60.1 µM]; FEN1 inhibitor: -20%; Pol eta inh: 0%

What do the screens show for `Cc1ccc(CSc2nnc(SCC(=O)N/N=C/c3c[nH]c4ccccc34)s2)cc1`?
Pol beta inh: 7.9µM*; Pol iota inh: 3.5µM*; PI5P4Ka inh: -27; Pol kappa inh: -22%; FEN1 inhibitor: inconclusive; Pol eta inh: inconclusive

How did CC(C)(C)c1ccc(C(=O)OCC(=O)NCc2ccco2)cc1 do in these assays?
Pol iota inh: 26%; PI5P4Ka inh: 5; Pol kappa inh: -9%; FEN1 inhibitor: -7%; Pol eta inh: -20%

How did CC(C)(C)OC(=O)N1CCC(c2cc(=O)n3[nH]cc(C(=O)Nc4ccc(F)c(Cl)c4)c3n2)CC1 do in these assays?
Pol beta inh: -21%; Pol iota inh: inconclusive; PI5P4Ka inh: 10; Pol kappa inh: -11%; FEN1 inhibitor: 16%; Pol eta inh: -1%

How did CC(C)(C)NC(=O)C(c1ccccc1)n1c(=O)c(-c2ccco2)nc2ccccc21 (centres undefined) do in these assays?
PI5P4Ka inh: -54*

What do the screens show for `CCc1nnc(NS(=O)(=O)c2ccc(NC(=S)NC(=O)/C=C/c3ccc(OC)cc3)cc2)s1`?
Pol beta inh: -8%; Pol iota inh: 45µM*; PI5P4Ka inh: -10; Pol kappa inh: inconclusive; FEN1 inhibitor: 50µM*; Pol eta inh: -11%

How did CC1CCCC(C)N1C(=O)COC(=O)CN1C(=O)c2ccccc2C1=O (centres undefined) do in these assays?
Pol iota inh: 56%; PI5P4Ka inh: -3; Pol kappa inh: -9%; FEN1 inhibitor: -9%; Pol eta inh: -15%

Results for COc1ccc(CCNC(=O)CCCn2nc(C)c3sc4ccccc4c3c2=O)cc1OC ?
Pol beta inh: 35µM*; Pol iota inh: -13%; Pol kappa inh: -43%; FEN1 inhibitor: 45µM*; Pol eta inh: -13%
